Bioassay records as filed in PubChem.
Shown are actives, neighbours in structure and some others; about 19% of the full set was active somewhere.
KB-V1 cytotox: qHTS assay for MDR1-selective chemotherapeutics: Primary screen using the drug-selected MDR subline cells KB-V1 | KB-V1 MDR cells viability, CellTiter-Glo, 72 h | Potency, µM (top dose mostly 46.1 µM), hits mostly cytotoxic | 400,000 compounds, 3.4% hits | AID 1347076, 2019; note: nearly all actives have a fitted effect of over 60% in size
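Drug-selected KB-V1 cells, grown in DMEM lacking phenol red with 10% FBS, receive compound titrations; after three days at 37 degrees C, surviving cell ATP is quantified by CellTiter-Glo luminescence and responses normalized and curve-fitted.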
HT1080NT lethal: qHTS for induction of synthetic lethality in tumor cells producing 2HG: qHTS for the HT-1080-NT fibrosarcoma cell line. Potency, µM (highest dose often 46.1 µM), for the others: at the highest dose activity, negative = less viability, hits mostly cytotoxic. HT-1080-NT fibrosarcoma viability, CellTiter-Glo ATP luminescence, 48 h. AID 686970, 2013. 360,000 compounds, 1.6% hits;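 note: NT is the 2HG producing partner of a matched IDH1 knockdown line; 0% = DMSO-treated cells and -100% = media-only wells without cells; nearly all actives have a fitted effect of over 55% in size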
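Luminescent CellTiter-Glo readout after 48 hours of compound exposure at 37 degrees C defined viability of HT-1080-NT cells. Activity was normalized to DMSO wells and cell-free media wells; concentration-response curves were fitted and assigned curve classes.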
DT40 TDP1 no CPT: qHTS for Inhibitors of human tyrosyl-DNA phosphodiesterase 1 (TDP1): qHTS in cells in absence of CPT; DT40 Tdp1-/- hTDP1 cells, no CPT, ATP luminescence, 48 h; Potency, µM (series often up to 46.2 µM), for the others: at the highest dose activity change, negative = growth inhibition, actives largely listed as inhibitors; 420,000 compounds, 15% hits; AID 686978, 2013; note: nearly all actives have a fitted effect of over 55% in size
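Seeded 400 DT40-hTDP1 cells/well (vehicle DMSO, no 20 nM CPT); pinned compounds; ≥48 hr at 37 °C; CellTiter-Glo luminescence as viability measure.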
HT1080 IDH1KD tx: qHTS for induction of synthetic lethality in tumor cells producing 2HG: qHTS for the HT-1080-IDH1KD cell line | HT-1080 IDH1 knockdown viability, ATP luminescence, 48 h | Potency, µM (doses to about 46.1 µM), for the others: at the top dose activity, negative = toxicity, hits mostly cytotoxic | 360,000 compounds, 2% hits | AID 686971, 2013;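 note: 0% = DMSO wells and -100% = cell-free medium wells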
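HT-1080-IDH1KD cells (IDH1 knocked down), 750/well in RPMI with 5% FBS, treated with compound 48 h at 37 degrees C. Viability by CellTiter-Glo luminescence, normalised to DMSO and no-cell wells; concentration-response curves classed.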
KB-3-1 cytotox: qHTS assay for MDR1-selective chemotherapeutics: Primary screen using the parental adenocarcinoma cell KB-3-1 | KB-3-1 viability, CellTiter-Glo ATP luminescence, 72 h | 400,000 compounds, 1.4% hits | Potency, µM (doses to about 46.1 µM), hits mostly cytotoxic; note: nearly all actives have a fitted effect of over 60% in size
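Cells are dispensed, compounds pinned in, plates held at 37 °C for 72 h, then CellTiter-Glo is added and luminescence read after 10 minutes. Cell line: parental KB-3-1 in phenol-red-free DMEM, 10% FBS.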
DT40 TDP1 CPT: qHTS for Inhibitors of human tyrosyl-DNA phosphodiesterase 1 (TDP1): qHTS in cells in presence of CPT. chicken DT40 Tdp1-/-;hTDP1 cells + 20 nM CPT, ATP luminescence, 48 h. Potency, µM (top dose mostly 46.2 µM), for inactives: at the top dose activity change, negative = growth inhibition, usual class: inhibitors. 420,000 compounds, 12% hits; note: nearly all actives have a fitted effect of over 55% in size
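Cell growth measured by CellTiter-Glo luminescence after a minimum 48 h, 37 C compound exposure with 20 nM CPT in Tdp1-knockout DT40 cells stably expressing hTDP1, seeded 400/well; qHTS titration format.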
An asterisk follows results filed as active; i = inactive; u = inconclusive; x = no result given; [ ] = another dose, or the depositor's remark. Calls come from the whole dose curve; as a rule, active = well fitted curve in the direction sought with a large enough effect; inconclusive = small, poorly fitted or top-dose-only effect, or another doubt; inactive = no such curve, though single readings can be large; an effect the other way counts as inactive or inconclusive. Unless noted, % is set by controls: 0 for no effect and ±100 for the full control effect; potency is the fitted concentration of half-maximal effect.

SMILES	KB-V1 cytotox	HT1080NT lethal	DT40 TDP1 no CPT	HT1080 IDH1KD tx	KB-3-1 cytotox	DT40 TDP1 CPT
Nc1ccc2c(c1Cl)C(=O)c1ccc(N)c(Cl)c1C2=O	i	2%	u	-2%	i	2%
Cc1cc(C)c(NC(=O)Nc2ccccc2)c(Cl)c1	i	18%	u	17%	i	16µM*
COc1cc(/C=C2/SC(=O)NC2=O)ccc1OC(=O)c1ccco1	u	-6%	16µM*	-22%	10µM*	16µM*
CCCCN(CC)CCNC(=O)C1CCN(c2nnc(C)c3c(C)n(-c4ccc(C)cc4)nc23)CC1	x	x	21µM*	x	x	u
Cc1oc2ncnc(N3CCCCC3)c2c1C(=O)N1CCN(c2ccc(Cl)cc2)CC1	i	x	u	x	i	-19%
CC(C)(C)C(=O)NCCc1csc2nc(-c3ccc(F)cc3)nn12	i	x	15µM*	x	i	u
COc1ccc(/C=N/NC(=O)Cn2nc(C)c([N+](=O)[O-])c2C)cc1	i	-7%	u	-9%	i	12µM*
Cn1cccc1/C=N/NC(=O)c1cc(-c2cccs2)nc2ccccc12	6.5µM*	u	5.8µM*	u	7.3µM*	8.2µM*
O=C(Cn1c(-c2ccccc2)noc1=O)Nc1ccc(N2CCCCCC2)cc1	i	-6%	18µM*	u	i	16µM*
COc1ccc(NS(=O)(=O)c2cccc(NC(=O)NC3CCCCC3)c2)cc1	i	u	23µM*	-21%	i	u
c1ccc(-c2cc(-c3ccncc3)nc3ccc4ccccc4c23)cc1	u	u	u	-30%	i	u
Cc1nc(SCC(=O)Nc2ccccc2C)cc(-c2ccccc2)n1	x	x	-7%	x	x	-7%
Cc1noc(C)c1COc1ccc(CC(=O)NCCc2ccccn2)cc1	i	u	u	13%	i	-8%
CCc1ccc(C2CC(=O)Nc3cc4c(cc32)OCO4)cc1 (stereo not drawn)	i	x	u	x	i	-18%
CN(C)c1ccc(CN(CC2CCCO2)C(=O)COc2ccccc2Cl)cc1 (stereo not drawn)	x	x	18µM*	x	x	u
Cc1ccc(NS(=O)(=O)c2cc([N+](=O)[O-])ccc2N/N=C/c2sc(N3CCOCC3)nc2-c2ccccc2)c(C)c1	i	-1%	18µM*	5%	i	21µM*
CCc1nnc(NC(=O)c2ccc(OC)c(S(=O)(=O)N3CCCC3)c2)s1	21µM*	0%	-1%	-12%	i	-13%
CCC(C)CN1C(=O)CSCC1(C)C(=O)Nc1ccc2c(c1)OCCO2 (stereo not drawn)	u	14%	-30%	10%	i	-19%
Cc1oc(-c2cccc(Cl)c2)nc1CN1CCCC(C(=O)N2CCN(c3ccc(F)cc3)CC2)C1 (stereo not drawn)	i	x	9.2µM*	x	i	7.3µM*
CCOC(=O)CSc1nnc(NCC(=O)OC(C)C)c(=O)[nH]1	i	0%	23µM*	-1%	i	10µM*
O=C(Nc1ccncc1)C1CC(=O)N(Cc2ccccc2)C1 (stereo not drawn)	i	-5%	-17%	-4%	i	-4%
O=C(COC(=O)[C@@H]1CC(O)CN1S(=O)(=O)c1ccccc1[N+](=O)[O-])c1ccccc1 (stereo partly drawn)	u	-1%	-3%	-2%	i	-7%
CN(C)CC(CCC(CN(C)C)C(O)(c1ccccc1)c1ccccc1)C(O)(c1ccccc1)c1ccccc1 (stereo not drawn)	u	-14%	18µM*	u	u	23µM*
Cc1ccc(C)c(SCC(=O)Nc2nnc(-c3ccccc3)o2)c1	u	u	u	-25%	i	u
CC(C)(C)c1ccc(CN2C(=O)CSC2=O)cc1	i	-2%	-25%	-1%	i	2%
SMILES	KB-V1 cytotox	HT1080NT lethal	DT40 TDP1 no CPT	HT1080 IDH1KD tx	KB-3-1 cytotox	DT40 TDP1 CPT
CCCCC(=O)NC(c1cccs1)c1cc(Cl)c2cccnc2c1O (stereo not drawn)	u	u	2.6µM*	u	u	3.7µM*
COc1ccc(CNC(=O)Cn2c(=O)oc3cc(S(=O)(=O)N4CCC(C)CC4)ccc32)cc1	i	x	8.2µM*	x	i	8.2µM*
COc1ccc(CNC(=O)CSc2nnc3c(n2)[nH]c2ccccc23)cc1	i	2%	-21%	1%	i	7%
COC(=O)c1cccc(NC(=O)c2ccccc2)c1	i	7%	-13%	5%	i	-6%
O=C(Nc1ccncc1)c1cc(C2CCCCN2C(=O)CCc2ccccc2)on1 (stereo not drawn)	u	-4%	u	20%	i	u
COc1ccc(C(=O)NCC(c2cccnc2)N2CCN(c3ccccc3OC)CC2)cc1 (stereo not drawn)	i	x	12µM*	x	i	18µM*
O=C(NCc1ccccc1)c1cccn1-c1nnc(N2CCCCC2)s1	i	x	u	x	i	u
CCOc1ccc(N/C(SC)=C(/C#N)C(N)=O)cc1	i	6%	-13%	1%	i	-11%
COc1ccccc1C(=O)NNC(=S)NC(=O)c1ccco1	i	-29%	7.3µM*	u	i	12µM*
Cc1cc(C)c2oc(-c3cccc(NC(=O)c4ccco4)c3)nc2c1	i	x	-89%	x	i	u
COc1cc(OC)cc(C(=O)OC(C)C(=O)NC2CCCc3ccccc32)c1 (stereo not drawn)	i	-3%[9.24 µM]	7%	-10%	i	-25%
Cc1nc(Nc2cccc(O)c2)c2oc3ccccc3c2n1	i	6%	13µM*	-5%	i	u
O=C(CN1CCN(Cc2ccc(F)cc2)CC1)Nc1nc2ccccc2s1	i	-9%	26µM*	-3%	i	-28%
COc1ccc(OC)c(NC(=O)c2nnn(Cc3ccccc3C)c2N)c1	i	x	u	x	9.2µM*	u
CCOC(=O)c1c(C)c(C)n(Cc2cccc(OC)c2OC)c1C	u	-1%	23µM*	-4%	i	u
